According to PubChem BioAssay:
Values without a mark were called inactive. Activity calls are given as the source filed them. Rule as the data show it: active = inhibition above about 36%; inactive = the rest.

Each molecule was assayed on transactivating tegument protein VP16 (Human herpesvirus 1) (assay: compounds suppressing VP16-driven luciferase signal – cell-based, luminescence, single concentration, counter-screen for SRC2 inhibitor project (AID 652007)). Details: cell-based VP16 transactivation luciferase reporter, at 8.9 µM, active compounds read high.

Q: How did the inhibition turn out when `COc1ccc(/C=C2/SC(=S)N(CCCC(=O)N3CCN(C)CC3)C2=O)cc1` was run?
A: 8.95%

Q: For `CC1=CC(C)(C)Nc2ccc(OC(=O)C(C)N3C(=O)c4ccccc4C3=O)cc21` (stereo not given), which inhibition is on record?
A: -33.8%

Q: `CCOC(=O)c1c(C)[nH]c(C)c1C(=O)COC(=O)c1ccccc1O` was tested. Which inhibition did it give?
A: 2.18%

Q: With `Cc1ccc(C2CC(c3cccs3)=NN2C(=O)CCl)cc1` (stereo not given) as the molecule, how does the inhibition read?
A: 6.45%

Q: `O=S(=O)(Nc1cc(Sc2cccc3cccnc23)c(O)c2ccccc12)c1ccccc1` was tested. Which inhibition did it give?
A: 97.2% (active)

Q: With `N#Cc1ccc(-c2ccc(OCC(=O)Nc3cccnc3)cc2)cc1` as the molecule, how does the inhibition read?
A: -9.35%

Q: `CC(=O)Nc1ccc(NC(=O)c2ccc(-c3ccnn3C)c3ccoc23)cc1` was tested. Which inhibition did it give?
A: -6.57%

Q: For `CC(=O)C1C(=O)c2c(cccc2[N+](=O)[O-])C1=Nc1cccc(Cl)c1` (stereo not given), which inhibition is on record?
A: -60.3%

Q: How did the inhibition turn out when `FC(F)(F)c1cnc(NNC(=S)Nc2ccccc2)c(Cl)c1` was run?
A: 10.3%

Q: For `COC(=O)C1=C(C)N(Cc2ccccc2C(F)(F)F)C(=NCc2ccccc2)NC1c1ccc(Cl)cc1` (stereo not given), which inhibition is on record?
A: 2.66%

Q: `Cc1nc2scc(C)n2c(=O)c1S(=O)(=O)Nc1ccc(OC(F)(F)F)cc1` was tested. Which inhibition did it give?
A: -5.83%

Q: Which inhibition does the source give for `CC(C)N(Cc1ccccc1)C(=S)NCc1ccccc1` here?
A: -3.69%

Q: `Cc1nc([N+](=O)[O-])c(Sc2nc3ccc([N+](=O)[O-])cc3[nH]2)n1Cc1ccccc1` was tested. Which inhibition did it give?
A: -6.71%

Q: How did the inhibition turn out when `COc1cc(OC)cc(C2=Cc3ccc(OC)cc3C(CC(C)=O)N2c2ccc(C#CC3(O)CCCCC3)cc2)c1` (stereo not given) was run?
A: -2.24%

Q: How did the inhibition turn out when `Cc1ccc(CN2C(=O)/C(=C\c3ccc(C(=O)NCc4cccnc4)cc3)Oc3ccccc32)cc1` was run?
A: -0.83%

Q: For `Cc1c(CCC(=O)N2CCC[C@H]2C(=O)O)c(=O)oc2c(C)c3oc4c(c3cc12)CCCC4`, which inhibition is on record?
A: 39% (active)

Q: How did the inhibition turn out when `NCCCCCc1nnc(SCc2ccccc2Cl)o1` was run?
A: 48.5% (active)

Q: `COc1ccc(CNCCNC(=O)c2cccs2)c(OC)c1OC` was tested. Which inhibition did it give?
A: 8.76%

Q: Which inhibition does the source give for `CC1=CC(C)(C)N(S(=O)(=O)c2ccc(C)cc2)c2ccc(C)cc21` here?
A: 0.6%

Q: For `Cc1[nH]nc(-c2cccnc2)c1N=NN(C)C`, which inhibition is on record?
A: 10.9%

Q: Which inhibition does the source give for `O=C(NC1CC1)c1ccc(-c2nc3ccccc3s2)s1` here?
A: -51.1%

Q: For `COc1ccc(OC)c(NC(=O)COC(=O)CCCN=C2NS(=O)(=O)c3ccccc32)c1`, which inhibition is on record?
A: -0.67%

Q: How did the inhibition turn out when `CCCCN1CC(COCc2ccccc2)Oc2cccc(NCc3cc(OC)c(OC)c(OC)c3)c2S1(=O)=O` (stereo not given) was run?
A: -12.2%

Q: Which inhibition does the source give for `O=C(Nc1ncc([N+](=O)[O-])s1)c1ccc2c(c1)OCO2` here?
A: -5.69%

Q: `O=S(=O)(c1ccc(NC(=S)NCc2ccco2)cc1)N1CCCCC1` was tested. Which inhibition did it give?
A: -14.6%

Q: How did the inhibition turn out when `COc1cc2[nH]c3c(=O)n4c(nc3c2cc1OC)SCCC4` was run?
A: -66.2%

Q: `COc1ccc(CN2CCN(Cc3ccc(C(F)(F)F)cc3)CC2)cc1` was tested. Which inhibition did it give?
A: 10.7%

Q: `Oc1cccc(C(Nc2nccs2)c2ccc3cccnc3c2O)c1` (stereo not given) was tested. Which inhibition did it give?
A: -15.2%

Q: With `N#Cc1c(N)nc2c(c1N)CC(C(F)(F)F)O2` (stereo not given) as the molecule, how does the inhibition read?
A: -1.62%

Q: Which inhibition does the source give for `c1ccc(C2=Nn3c(nnc3-c3ccncc3)SC2)cc1` here?
A: -2.29%

Q: With `CC(C)CCSc1nc(N)c(C#N)cc1C#N` as the molecule, how does the inhibition read?
A: -75.7%

Q: How did the inhibition turn out when `CC(c1ccccc1)N1CCN(C(=O)CCl)CC1` (stereo not given) was run?
A: 17.4%

Q: How did the inhibition turn out when `Nc1ccc2oc(-c3cccc4ccccc34)nc2c1` was run?
A: 38.3% (active)

Q: With `O=C(Cc1coc2cc3c(cc12)CCC3)OCC(=O)N1CCCC1=O` as the molecule, how does the inhibition read?
A: 16.3%

Q: For `O=C(CSc1nc2nc(-c3cccs3)cc(C(F)(F)F)c2c(=O)[nH]1)C(F)(F)F`, which inhibition is on record?
A: -28.3%

Q: `O=C1NC(Cc2ccc(O)cc2)c2nc3cc(Cl)ccc3c(=O)n2-c2ncccc21` (stereo not given) was tested. Which inhibition did it give?
A: -1.01%

Q: For `COc1cccc(C(=O)c2sc(NC(C)C)nc2N)c1`, which inhibition is on record?
A: 6.6%

Q: `O=C(Cc1ccc(-c2ccccc2)cc1)NNC(=S)NCc1ccco1` was tested. Which inhibition did it give?
A: -22.3%

Q: With `CSCC[C@H](NC(=O)c1cc([N+](=O)[O-])ccc1Cl)c1nc2ccccc2[nH]1` as the molecule, how does the inhibition read?
A: -0.37%

Q: `COc1cc(S(=O)(=O)N(C)Cc2ccc3c(c2)OCCO3)ccc1NC(C)=O` was tested. Which inhibition did it give?
A: -27.6%
